Measurements reported in PubChem BioAssay (EPA / NIEHS).
Active and inactive are the calls of the source. The calls were made as follows: active = hit-call score of the fitted dose curve at least 0.9, where 1 is the maximum; inactive = score below 0.9.

Experiments:
Details in all cases: mRNA level, 48 h; actives raise or lower the signal
[1] = read-out: Cytochrome P450 7A1 (Homo sapiens) (UniProt P22680); test: LTEA_HepaRG_CYP7A1: Life Technologies and Expression Analysis (LTEA) Assay for Cytochrome P450 7A1 (CYP7A1) using HepaRG (AID 2283496)
Summary of the method: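 Using 0.5% DMSO as vehicle and baseline, chemicals were tested in duplicate over an 8-point range from 100 uM on HepaRG cells for 48 h; qRT-PCR signals were normalised to ACTB, GAPDH and POLR2A.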

[2] = read-out: Glutathione S-Transferase (GSTA2), GSTA2 (gene 2939); test: LTEA_HepaRG_GSTA2: Life Technologies and Expression Analysis (LTEA) Assay for Glutathione S-Transferase (GSTA2) using HepaRG (AID 2283497)
Summary of the method: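 Oxidative-stress marker GSTA2 is quantified by TaqMan qRT-PCR in HepaRG cultures treated 48 h across an eight-point range to 100 uM. Expression is normalized to endogenous controls and compared with 0.5% DMSO vehicle.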

[3] = read-out: Glutamate-cysteine ligase catalytic (GCLC), GCLC (gene 2729); test: LTEA_HepaRG_GCLC: Life Technologies and Expression Analysis (LTEA) Assay for Glutamate-cysteine ligase catalytic (GCLC) using HepaRG (AID 2283498)
Summary of the method: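 Oxidative-stress marker GCLC is measured as mRNA change in human HepaRG liver cells after 48 h chemical treatment in 0.5% DMSO, eight concentrations from 100 uM. Activity is fitted bidirectionally against vehicle.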

[4] = read-out: growth arrest and DNA damage 45 (GADD45G), GADD45G (gene 10912); test: LTEA_HepaRG_GADD45G: Life Technologies and Expression Analysis (LTEA) Assay for growth arrest and DNA damage 45 (GADD45G) using HepaRG (AID 2283499)
Summary of the method: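 Gain or loss of GADD45G mRNA, quantified by TaqMan qRT-PCR against three housekeeping genes, is fitted in both directions relative to 0.5% DMSO. Human HepaRG cultures receive test chemical for 48 h at up to 100 uM.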

[5] = read-out: Glutamate-cysteine ligase regulatory (GCLM), GCLM (gene 2730); test: LTEA_HepaRG_GCLM: Life Technologies and Expression Analysis (LTEA) Assay for Glutamate-cysteine ligase regulatory (GCLM) using HepaRG (AID 2283500)
Summary of the method: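 HepaRG, 48 h dosing, 100 uM top, half-log x8, 0.5% DMSO vehicle. Readout: GCLM mRNA by TaqMan qRT-PCR, housekeeping-normalized (ACTB/GAPDH/POLR2A). Curves fit bidirectionally vs DMSO baseline.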

[6] = read-out: Glutathione S-transferase M3 (GSTM3), GSTM3 (gene 2947); test: LTEA_HepaRG_GSTM3: Life Technologies and Expression Analysis (LTEA) Assay for Glutathione S-transferase M3 (GSTM3) using HepaRG (AID 2283501)
Summary of the method: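 HepaRG, plated 48 h, then serum-free induction medium; test chemical 48 h, duplicate; 100 uM top, half-log x8, 0.5% DMSO. Read-out: GSTM3 mRNA (TaqMan qRT-PCR, Fluidigm array). Bidirectional fit vs DMSO.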

[7] = read-out: Heat shock 70 kDa protein 1 (HSPA1A), gene 3303; test: LTEA_HepaRG_HSPA1A: Life Technologies and Expression Analysis (LTEA) Assay for Heat shock 70 kDa protein 1 (HSPA1A) using HepaRG (AID 2283502)
Summary of the method: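 HepaRG, 48 h exposure, 8-pt half-log CRC from 100 uM in 0.5% DMSO, duplicates. Readout: TaqMan qRT-PCR of HSPA1A mRNA, housekeeping-normalized (ACTB/GAPDH/POLR2A). Bidirectional fit vs 0.5% DMSO baseline.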

[8] = read-out: 3-Hydroxy-3-Methylglutaryl-CoA Synthase 2 (HMGCS2), HMGCS2 (gene 3158); test: LTEA_HepaRG_HMGCS2: Life Technologies and Expression Analysis (LTEA) Assay for 3-Hydroxy-3-Methylglutaryl-CoA Synthase 2 (HMGCS2) using HepaRG (AID 2283504)
Summary of the method: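 HepaRG, plated 48 h then switched to serum-free induction media; cmpd 8-pt, max 100 uM, 1/2-log, 0.5% DMSO, n=2, 48 h. HMGCS2 mRNA by Fluidigm TaqMan qRT-PCR, ACTB/GAPDH/POLR2A norm; bidirectional fit vs DMSO.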

HGF (gene 3082) = test: LTEA_HepaRG_HGF: Life Technologies and Expression Analysis (LTEA) Assay for Hepatocyte Growth Facto (HGF) using HepaRG (AID 2283505)
Summary of the method: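 Read-out is HGF transcript level by qRT-PCR, normalized to three housekeeping genes, fitted bidirectionally against 0.5% DMSO vehicle. Human HepaRG cells received test chemicals for 48 h at up to 100 uM.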

[9] = read-out: Hypoxia-inducible factor 1-alpha (Homo sapiens) (UniProt Q16665); test: LTEA_HepaRG_HIF1A: Life Technologies and Expression Analysis (LTEA) Assay for Hypoxia-inducible factor 1 (HIF1A) Trancription factor using HepaRG (AID 2283503)
Summary of the method: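 Gain- or loss-of-signal HIF1A mRNA changes are fitted against a DMSO baseline. HepaRG cultures receive eight concentrations, highest 100 uM, for 48 h in serum-free induction medium with 0.5% DMSO.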

Measured: AC50

Sequence of Hypoxia-inducible factor 1-alpha (Homo sapiens) (Q16665 whole entry, looked up): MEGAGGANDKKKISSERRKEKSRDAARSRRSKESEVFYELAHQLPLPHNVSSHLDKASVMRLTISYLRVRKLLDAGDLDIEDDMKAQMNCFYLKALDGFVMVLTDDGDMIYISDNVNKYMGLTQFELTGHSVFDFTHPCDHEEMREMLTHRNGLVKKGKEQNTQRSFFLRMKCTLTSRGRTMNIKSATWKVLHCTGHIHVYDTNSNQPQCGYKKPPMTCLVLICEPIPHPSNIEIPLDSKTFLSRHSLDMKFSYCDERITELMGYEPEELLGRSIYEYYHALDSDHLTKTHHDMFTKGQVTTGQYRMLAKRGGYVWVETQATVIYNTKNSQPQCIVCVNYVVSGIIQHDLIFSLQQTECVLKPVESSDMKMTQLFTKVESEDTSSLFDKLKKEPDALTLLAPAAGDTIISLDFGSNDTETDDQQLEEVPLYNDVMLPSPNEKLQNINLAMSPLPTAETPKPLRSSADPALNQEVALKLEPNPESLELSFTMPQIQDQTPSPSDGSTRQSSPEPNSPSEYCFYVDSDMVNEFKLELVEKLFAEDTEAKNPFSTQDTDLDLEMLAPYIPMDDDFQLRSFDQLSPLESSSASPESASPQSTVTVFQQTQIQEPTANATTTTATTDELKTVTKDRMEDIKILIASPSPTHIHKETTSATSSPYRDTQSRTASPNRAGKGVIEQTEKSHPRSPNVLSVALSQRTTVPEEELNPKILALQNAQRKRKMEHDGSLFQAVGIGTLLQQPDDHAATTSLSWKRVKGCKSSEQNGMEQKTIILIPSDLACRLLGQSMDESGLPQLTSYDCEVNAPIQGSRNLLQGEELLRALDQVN

Cc1ccc(N=CN(C)C=Nc2ccc(C)cc2C)c(C)c1
not listed: [9]
inactive: all other assays above

N#Cc1c(Cl)cccc1Cl
inactive: all assays above

O=P(O)(O)CCCl
not listed: [4]
inactive: all other assays above

CCOC(=O)C(C)OC(=O)c1cc(Oc2ccc(C(F)(F)F)cc2Cl)ccc1[N+](=O)[O-] (stereo not given)
active: [1] 50 µM | [2] 84.3 µM | [8] 1.38 µM
not listed: [4]
inactive: all other assays above

Clc1nc(Cl)nc(Nc2ccccc2Cl)n1
not listed: [9]
inactive: all other assays above

COP(=O)(OC)O/C(C)=C/C(=O)N(C)C
not listed: [4]
inactive: all other assays above

CCCCC(O)(Cn1cncn1)c1ccc(Cl)cc1Cl (stereo not given)
active: [1] 89 µM | [2] 73.2 µM | [4] 15.8 µM | [6] 82.6 µM | [7] 18.8 µM | [8] 77.9 µM | HGF (gene 3082) 75.3 µM
inactive: [3] | [5]

Cc1cc(C)nc(Nc2ccccc2)n1
active: [1] 3.4 µM
inactive: all other assays above

COc1ccc(-c2ccccc2)cc1NNC(=O)OC(C)C
not listed: [9]
inactive: all other assays above

CC1(C)C(C(=O)OC(C#N)c2cccc(Oc3ccccc3)c2)C1(C)C (stereo not given)
not listed: [4]
inactive: all other assays above

CCOP(=S)(OCC)Oc1nc(Cl)n(C(C)C)n1
active: [1] 2.01 µM | [8] 17.2 µM
not listed: [9]
inactive: all other assays above

COC(=O)NS(=O)(=O)c1ccc(N)cc1
not listed: [9]
inactive: all other assays above

CNC(=O)N(C)c1nnc(C(C)(C)C)s1
not listed: [9]
inactive: all other assays above

COC(=O)N(C(=O)N1CO[C@@]2(C(=O)OC)Cc3cc(Cl)ccc3C2=N1)c1ccc(OC(F)(F)F)cc1
active: [1] 31.8 µM | [2] 51.3 µM | [8] 40 µM
not listed: [9]
inactive: all other assays above

CC(C)N1C(=O)c2ccccc2NS1(=O)=O
not listed: [9]
inactive: all other assays above

CSC(=O)c1c(C(F)F)nc(C(F)(F)F)c(C(=O)SC)c1CC(C)C
active: [2] 88.2 µM | [4] 65.3 µM | [8] 85.8 µM
not listed: [9]
inactive: all other assays above

O=C(O)c1c(Cl)ccc2cc(Cl)cnc12
not listed: [4]
inactive: all other assays above
